# From PubChem BioAssay
# D2 PAM-1 – positive allosteric modulators of human D2 dopamine receptor. DiscoveRx D2 beta-arrestin cells, luminescence, 90 min; 100% = 57 uM dopamine signal. potentiation, % (concentration not given with the values). P14416. 360,000 compounds, 0.23% hits. AID 624464; in the data active = potentiation above about 50%
#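 D2 cells co-treated with compound plus 50 nM dopamine (EC20) for 90 min at 37 deg C to detect potentiation. Beta-arrestin recruitment was read as enzyme-fragment luminescence after 1 h at ambient temperature. Full response was set by 57 uM dopamine.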
# D2 PAM-2 – positive allosteric modulators of human D2 dopamine receptor; 340,000 compounds, 0.34% hits; P14416; potentiation, % at 10 µM; HEK293 T-REx D2, calcium flux, EC20 dopamine potentiation;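 active = potentiation over 3 SD above the plate norm, cut at about 30% in these data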; also: 0% is about no effect
#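 Potentiation of an EC20 dopamine calcium response measured kinetically over 180 s, after a preceding 180 s compound-only read flagging agonists. Cells: inducible Hek293 Trex D2 line, 4000/well, cultured overnight at 30 C before dye loading.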
# D2 antag – antagonists of human D2 dopamine receptor. HEK293 TREx D2 cells, calcium flux, dopamine EC80. inhibition, % at 10 µM. P14416. 340,000 compounds, 2% hits. AID 485344; in the data active = inhibition above about 30%; inactive = below that, where a call was filed; also: 0% is about no effect
#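 HEK293 T-REx D2 cells, tet-induced, calcium dye no-wash. Cpd pintool add, 180 s kinetic, then EC80 DA, 180 s kinetic. Ca flux read.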
# D2 ag-1 – human D2 receptor agonism in beta-arrestin assay. P14416. DiscoveRx PathHunter D2 beta-arrestin, luminescence, 90 min; 100% = 57 uM dopamine signal. activation, % (concentration not given with the values). 360,000 compounds, 0.084% hits; in the data active = activation above about 40%
#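 DiscoveRx PathHunter D2 beta-arrestin cells (2,100/well) attached overnight, then compound-stimulated 90 min at 37 C in HBSS/10 mM HEPES/0.1% Tween-20 buffer; beta-galactosidase complementation read by luminescence after 1 h at ambient temperature. Dopamine 57 uM final (EC100) as control.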
# D2 ag-2 – activates the human D2 dopamine receptor | P14416 | HEK293 T-REx D2 cells, calcium flux agonist mode | activation, % at 2 µM | 340,000 compounds, 0.53% hits;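 active = activation over 3 SD above normal in the single-dose calcium agonist read, cut at about 30% in these data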; also: 0% is about no effect
#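 HEK293 Trex D2 cells, tetracycline-induced, o/n 30 C 5% CO2; no-wash Ca dye, RT 30–90 min; 10-cycle baseline, 23 nl cpd added, kinetic Ca read 180 s; agonist hits = positive Ca response.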
# B2AR arrestin – beta2AR (human) beta-arrestin recruitment activity. beta-arrestin recruitment to beta2AR, cell-based reporter. Potency, µM (titrated, usually from 46.1 µM), for the others: top-dose activation, actives largely listed as activators. P07550. 330,000 compounds, 0.02% hits; active = well fitted activation curve with a large enough effect;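 also: potency is read from the fitted curve at half-maximal effect; 0% = DMSO controls and full agonism = EC100 isoproterenol or metaproterenol; nearly all actives have a fitted effect of over 65% in size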
# Target sequence (P07550 whole entry, looked up): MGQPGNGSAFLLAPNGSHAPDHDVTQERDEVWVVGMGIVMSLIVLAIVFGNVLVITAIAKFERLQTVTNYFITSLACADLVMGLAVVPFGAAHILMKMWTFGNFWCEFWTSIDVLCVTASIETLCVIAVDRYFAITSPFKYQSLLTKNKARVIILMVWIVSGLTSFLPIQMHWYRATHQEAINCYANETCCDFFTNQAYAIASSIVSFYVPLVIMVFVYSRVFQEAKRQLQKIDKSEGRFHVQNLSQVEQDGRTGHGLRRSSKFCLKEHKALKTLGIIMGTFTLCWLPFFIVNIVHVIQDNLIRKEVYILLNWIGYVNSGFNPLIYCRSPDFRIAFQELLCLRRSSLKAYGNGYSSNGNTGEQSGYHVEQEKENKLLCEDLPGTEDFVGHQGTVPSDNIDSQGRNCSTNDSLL
# * marks the source's active call; other numbers are inactive results; ? = inconclusive; . = no result shown. Compounds with a hit are over-represented: about 2.4% of the library has one in this group of screens.
SMILES,D2 PAM-1,D2 PAM-2,D2 antag,D2 ag-1,D2 ag-2,B2AR arrestin
Cc1cc(C(C)(C)C)cc(C)c1COC(=O)CN1C(=O)NC2(CCCC2)C1=O,-6,10,5,-4,0,0%
CN(C)S(=O)(=O)c1cccc(C(=O)N2CCN(C(=O)C3CCCO3)CC2)c1 (stereo not drawn),0,.,.,8,.,-1%
CC(NC(=O)c1cccc(C(F)(F)F)c1)C(c1ccccc1)N1CCOCC1 (stereo not drawn),-7,18,-29,7,-10,-1%
COc1cc(C(=O)OCc2ccccc2C#N)ccc1OCC(=O)N1CCOCC1,-3,6,16,5,0,0%
c1cc2c3c(cccc3c1)NC1(CCCCCC1)N2,-2,-1,18,0,-1,0%
Cc1cc(C(=O)Nc2ccccc2C)on1,-4,8,-3,-4,0,0%
CCCOc1cc(C)c(Cl)cc1S(=O)(=O)N(CC)CC,-22,3,7,-5,-1,-1%
CCN1C(=O)c2ccccc2Sc2ccc(C(=O)NCCCN3CCCCC3)cc21,-33,-12,25,-4,0,0%
COc1ccccc1CNC(=O)c1oc2ccc(S(=O)(=O)N3CCCC3)cc2c1C,2,3,-11,-4,0,-1%
COC(=O)Nc1nc(-c2cc(Cl)ccc2Cl)cs1,-28,5,15,3,-1,-1%
OCCNCc1cc(Br)ccc1OCc1ccccc1Cl,-26,0,42*,2,0,0%
COc1cccc(C#Cc2c(C=O)n(C)c3ccccc23)c1,-4,-18,-7,-3,0,0%
O=[N+]([O-])c1cc(-c2n[nH]c(-c3ccccc3)n2)cc([N+](=O)[O-])c1,53*,13,-9,6,0,-1%
O=C(NCCc1ccccc1)C1CCN(S(=O)(=O)c2cccs2)CC1,-3,-14,-5,-2,0,0%
C/C(=N\NC(=O)C1(C)CC1(Br)Br)c1cccc(NC(=O)C2CCC2)c1 (stereo not drawn),2,-1,30*,-5,-1,0%
O=C(C1CCC1)N1CCc2cc(S(=O)(=O)NCCN3CCN(c4ccccc4F)CC3)ccc21,-4,-18,53*,?,68*,0%
COc1ccc(C(C)=O)cc1COC(=O)CSCC(=O)Nc1ccc(C)cc1,-31,-27,30*,-4,-1,-1%
Cc1ccc(NC(=O)CN(C)C(=O)COc2cc(F)ccc2[N+](=O)[O-])cc1,-33,-19,62*,-5,-1,0%
CC(=O)Nc1ccc(S(=O)(=O)NC2(C(F)(F)F)NC(=O)N(C3CCCC3)C2=O)cc1 (stereo not drawn),3,33*,1,0,-2,0%
O=C(CCCC(=O)c1ccccc1)NCCc1ccccc1F,-1,-3,-8,9,0,-1%
Cc1ccc(Oc2nc(-c3ccccc3)ncc2S(C)(=O)=O)cc1,7,9,9,-3,0,0%
COc1ccc(Cc2nnc(SCC(=O)c3ccccc3)o2)cc1,-3,-2,8,-4,1,0%
NC(=O)c1c(NC(=O)C2COc3ccccc3O2)sc2c1CCN(Cc1ccccc1)C2 (stereo not drawn),-23,-3,-2,-15,42*,0%
COc1ccc(NC(=O)CN2CCN(S(=O)(=O)c3ccc(Br)cc3)CC2)c(OC)c1,-5,-8,-10,1,0,0%
CN(C)CC/C=C1\c2cc(F)ccc2CSc2ccccc21,-52,-25,37*,-4,0,0%
OC(CNCC1CCCCC1)COc1ccccc1 (stereo not drawn),-22,-20,46*,-1,0,0%
O=[N+]([O-])c1cc(CN2CCN(c3cccc(C(F)(F)F)c3)CC2)c2cccnc2c1O,-23,-22,36*,0,-1,0%
Cc1ccc(NS(=O)(=O)c2ccc(C)c(NC(=O)COc3ccccc3)c2)c(C)c1,-1,-4,67*,-8,-1,-1%
